Screening results as filed in PubChem BioAssay.
Rows were chosen to be rich in hits. Some 14% of all compounds tested hit in one or more screens of this group.
HCMV inh: human cytomegalovirus inhibition. HFF cells, HCMV-luciferase reporter, 72 h; hits give low values. activity change, negative = inhibition, % at 57.5 µM. 4.5% of 410,000 active; in the data active = activity change below about -60%; inconclusive = no clear call, values can overlap the other calls; inactive = above about -39%
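Steps: HFFs plated, 16 h 37C; compounds added; HCMV-luciferase added to MOI 1 PFU/cell; 72 h 37C; OneGlo reagent, 5 min room temperature; luminescence read, normalized to controls.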
Pf growth 96h: inhibits malaria parasite growth, 96 h; Potency, µM (doses to about 28.7 µM), without a hit: at the top dose activity change, negative = inhibition, most hits filed as inhibitors; P. falciparum luciferase reporter growth, 96 h; AID 504834; 6.9% of 320,000 active; note: potency is the fitted concentration of half-maximal effect
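Parasite growth measured via integrated firefly luciferase reporter in P. falciparum. Infected erythrocytes at 2% hematocrit, 0.05% parasitemia final were treated 96 hours at 37 C under 5% CO2, and luminescence was read.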
Giardia FBPA inh: blocks Giardia fructose-bisphosphate aldolase activity; 0.71% of 290,000 active; purified Giardia FBPA; A8B2U2; Potency, µM (titrated, usually from 59.6 µM), inactives show top-dose activity, negative = inhibition, most hits filed as inhibitors; note: potency is the fitted concentration of half-maximal effect; nearly all actives have a fitted effect of over 55% in size
Target sequence (A8B2U2 whole entry, looked up): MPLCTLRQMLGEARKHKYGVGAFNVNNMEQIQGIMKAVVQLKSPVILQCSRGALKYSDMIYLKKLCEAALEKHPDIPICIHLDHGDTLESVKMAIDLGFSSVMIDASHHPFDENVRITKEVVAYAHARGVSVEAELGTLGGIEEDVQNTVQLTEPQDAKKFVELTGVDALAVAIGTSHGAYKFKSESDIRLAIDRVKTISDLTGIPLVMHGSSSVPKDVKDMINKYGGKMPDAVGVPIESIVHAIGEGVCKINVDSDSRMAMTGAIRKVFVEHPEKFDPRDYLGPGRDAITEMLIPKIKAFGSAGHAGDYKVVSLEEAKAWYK
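Giardia FBPA (40 nM reagent) was preincubated 10 min at RT with compound (up to 57.5 uM final), then substrate plus GAPDH/TPI/NAD/arsenate coupling system with diaphorase/resazurin was added; resorufin fluorescence (525/598 nm) was read after 20 min.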
Sm TGR inh: blocks Schistosoma mansoni thioredoxin glutathione reductase; Potency, µM (top dose mostly 114 µM), without a hit: at the highest dose activity change, negative = inhibition, usual class: inhibitors; purified TGR, DTNB reduction, TNB absorbance 405 nm; Q962Y6; 3% of 360,000 active; AID 485364; note: potency is the fitted concentration of half-maximal effect; nearly all actives have a fitted effect of over 60% in size
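First, TGR (20 nM dispensed) and NADPH were mixed with compound. Second, a 15 min room-temperature incubation followed. Third, further NADPH and then DTNB were added to start the reaction. Finally, TNB absorbance was monitored kinetically.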
Pf growth 48h: inhibits P. falciparum growth in the first generation, 48 h | P. falciparum luciferase growth in erythrocytes, 48 h | 5.9% of 310,000 active | Potency, µM (top dose mostly 28.7 µM), without a hit: at the top dose activity change, negative = inhibition, hits mostly inhibitors; note: potency is the fitted concentration of half-maximal effect
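Parasite viability was followed by luminescence of a genomically integrated firefly luciferase. Cultures held 0.1% parasitemia at 2% hematocrit (final), incubated under 5% CO2 at 37 C.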
* = called active by the depositor; ? = inconclusive; . = not tested or not shown; ! = repeats disagree; [ ] = dose if it differs, or a comment. Unless noted, calls come from the whole dose curve; as a rule, active = well fitted curve in the direction sought with a large enough effect; inconclusive = small, poorly fitted or top-dose-only effect, or another doubt; inactive = no such curve, though single readings can be large; an effect the other way counts as inactive or inconclusive. % is set by controls: 0 for no effect and ±100 for the full control effect.

SMILES	HCMV inh	Pf growth 96h	Giardia FBPA inh	Sm TGR inh	Pf growth 48h
CCC(=O)OCCNc1cc(Sc2nc3ccccc3s2)c2nonc2c1[N+](=O)[O-]	69	-4%	?	0.25µM*	.
O=C(NC(=S)NCc1ccccc1)c1cccs1	-8	15%	.	79µM*	-18%
Cc1ccc(NC(=O)Nc2c(C)n(C)n(-c3ccccc3)c2=O)c(Cl)c1	-11	.	.	-4%	.
CC(=O)N1CCc2cc(C(=O)CN3CCC(C)CC3)ccc21	10	-22%	-13%	28µM*	.
COc1ccc(N(CC(=O)NN=C2CCN(C)CC2)S(=O)(=O)c2ccc(NC(C)=O)cc2)cc1	13	?	-3%	-2%	-7%
CN(C)CCCN1C(=O)C(O)=C(C(=O)c2cc3ccccc3o2)C1c1ccccc1 (centres undefined)	7	11%	?	-29%	3%
Cc1ccccc1C(=O)NCC(c1cccnc1)N1CCc2ccccc21 (centres undefined)	-16	.	.	3%	.
Cc1ccc(N2NC(=O)/C(=C\c3cc4c(cc3[N+](=O)[O-])OCO4)C2=O)cc1C	102	0%	-5%	?	10µM*
CC(=O)c1ccsc1-c1c(C)cc2oc(=O)cc(-c3ccccc3)c2c1C	-20	.	19%[89.2 µM]	.	.
COc1cccc(CCNC(=O)C2CCCN(c3ncnc4c3nc3n4CCCCC3)C2)c1OC (centres undefined)	-24	9%	4%	-4%	-11%
CCCCNC(=O)c1ccc2nc(-c3ccco3)c(-c3ccco3)nc2c1	7	13%	?	7.9µM*	-13%
Cc1ccc(NCc2cccn2-c2nnc(N3CCC(C(=O)NCCc4ccc(Cl)cc4)CC3)s2)cc1	?	.	.	4%	.
CCSc1nc(N)c2c3c(sc2n1)CN(C)CC3	.	?	-17%	-11%	?
CNC(=S)N(CCc1cccc(C)c1)Cc1cc2cc(OC)c(OC)cc2[nH]c1=O	-36	58%	-4%	-10%	-23%
CC1(C)Cc2c(C#N)c(N3CCN(C(=O)c4ccco4)CC3)nc(Cc3ccccc3)c2CO1	-36	5%[5.75 µM]	-2%	0%	1.7µM*
Cc1ccc(C(NC(=O)C2CCCCC2)c2c(O)ccc3ccccc23)cc1 (centres undefined)	-66*	?	-4%	-3%	?
COc1ccc(S(=O)(=O)n2nc(OC(=O)c3ccccc3)cc2N)cc1	99	?	14%	-28%	-7%
COc1ccc(NC(=S)N(CCCN2CCOCC2)Cc2ccccn2)cc1	-11	?	-23%	3%	7%
Cc1cc(Nc2cccc(Cl)c2)nc2ccc(NC(=O)Cc3c(F)cccc3Cl)cc12	-40	.	.	-1%	.
CCOC(=O)[C@]12CCCC=C1N(Cc1ccco1)C(=O)[C@H](CC(=O)N1CCCC1)C2	15	.	.	.	.
Cn1cnc([N+](=O)[O-])c1S(=O)(=O)c1cccc(Cl)c1	31	?	-2%	0.28µM*	-43%
CC1CN(c2c(F)c(N)c3c(=O)c(C(=O)O)cn(C4CC4)c3c2F)CC(C)N1 (centres undefined)	.	4.8µM*	-1%	.	7.6µM*
Cn1cccc1C(=O)N1CCC2(CC1)CN(C(=O)Nc1cccc(F)c1)C2	.	.	1%	.	.
Cc1nnc(NC(=O)C2CCN(S(=O)(=O)c3ccc(F)c(Cl)c3)CC2)o1	-34	15µM*	.	-7%	6.6µM*
Cc1ccc(NC(=O)N[C@H]2CC[C@@]34CCCN3C(=O)CCC[C@H]4[C@H]2C)cc1	-3	.	.	.	.
SMILES	HCMV inh	Pf growth 96h	Giardia FBPA inh	Sm TGR inh	Pf growth 48h
CCCN(C(=O)C(=O)Nc1ccc2nc3n(c(=O)c2c1)CCCCC3)c1ccc(OCC)cc1	-6	-9%	3%	10%	0.12µM*
Cc1cc(Nc2cccc(Cl)c2)nc2ccc(NC(=O)Cc3cccc(C(F)(F)F)c3)cc12	-99*	.	.	2%	.
COc1cc(C(=O)Nc2nc(-c3ccc(Cl)cc3)c(C)s2)ccc1OCC(=O)Nc1ccc(F)cc1	-30	4.1µM*	1%	-11%	?
COc1cccc([C@@H]2Oc3ccc(Br)cc3C[C@H]2OC(=O)Nc2ccc(C)c(Br)c2)c1	.	.	0%	.	.
NC(=S)N/N=C1\CC(n2nnnc2-c2ccccc2)C2COC1O2 (centres undefined)	-68*	?	?	?	-5%
CC(=O)c1ccc(C(=O)N2CCC(CO)(Cc3cccc(C(F)(F)F)c3)CC2)cc1	-75*	?	0%	-4%	?
CCOC(=O)/C(=N/Nc1ccc(OC)cc1)N1CCCc2ccccc21	?	?	16µM*	-26%	?
CN(Cc1ccccc1F)C(=O)COc1ccc(C(=O)c2ccccc2)cc1	-16	37%	8%	-14%	25%
CSc1oc(-c2ccco2)nc1S(=O)(=O)c1ccc(F)cc1	1	?	-24%	45µM*	-13%
CN(C(=O)c1cc2c(s1)-c1ccc(Cl)cc1SC2)c1cccc(C(F)(F)F)c1	-16	.	.	7%	.
CCOC(=O)N1CCN(C(=O)c2ccc3c(SCC(=O)O)c4c(nc3c2)CCCC4)CC1	.	12µM*	-7%	-25%	-5%
Cc1ccc2[nH]c(=O)c(C(c3nnnn3C3CCCC3)N3CCCc4ccccc43)cc2c1 (centres undefined)	133	16%	?	4%	?
CCOc1ccc(NC(=O)CCN2C(=O)c3cccc([N+](=O)[O-])c3C2=O)cc1	30	?	6%	-12%	7%
CCc1ccc(NC(=O)CSc2nc(-c3ccccc3Cl)nc3c2Cc2c(CO)cnc(C)c2O3)cc1	-15	.	.	-34%	.
CCCCN(C)C(=O)c1ccc(Nc2nc(C(N)CCc3ccccc3)cs2)nc1 (centres undefined)	15	.	.	.	.
COc1ccc(C(=O)Nc2ccccc2C(=O)NCc2ccco2)cc1OC	22	?	-1%	19%[11.4 µM]	.
CC(NC(=O)c1cccc(C(F)(F)F)c1)C(c1ccccc1)N1CCOCC1 (centres undefined)	-62*	?	-10%	-5%	?
CCC(=O)N(C)C[C@H]1Oc2cc(-c3ccccc3F)ccc2S(=O)(=O)N([C@H](C)CO)C[C@H]1C	5	.	.	.	.
O=C(OCN1C(=O)c2ccccc2C1=O)c1cccc(OC(F)F)c1	-11	9%	9%	2%	13%
COc1ccc(NC(=O)CN2C(=O)COc3ccc(S(=O)(=O)N4CCCCCC4)cc32)cc1	?	10µM*	.	2%	5%
COc1ccccc1CNc1ncnc2c1nc1n2CCCC1	-14	.	.	4%	.
CCOc1ccc(CN2CCN(c3ncnc4scc(-c5ccccc5)c34)CC2)cc1	38	1%	-6%	5%	-15%
COc1ccc(-c2ccc(C(C)=O)cc2)cc1C1C2C=CCC(C)C2C(=O)N1Cc1ccccc1 (centres undefined)	.	.	-5%	.	.
Cc1ccc(S(=O)(=O)c2nc(-c3ccco3)oc2NCC2CCCO2)cc1 (centres undefined)	-26	?	-29%	8.9µM*	-20%
COc1ccccc1NC(=O)c1ccccc1NC(=O)c1ccccn1	-31	?	.	-1%	-8%
